Results as given in PubChem BioAssay AID894 (National Center for Advancing Translational Sciences (NCATS), 2007).
Screen size: about 150,000 compounds; about 6,500 (4.3%) were called active. Another 12% or so got no clear call; they are omitted. The call rests on the fitted dose curve; in most records, active means well fitted inhibition curve with a large enough effect (not every such curve was filed as active); inconclusive means small, poorly fitted or top-dose-only effect, or another doubt; inactive means no such curve, though single readings can be large or run the other way. For the sample, actives were picked, then their nearest neighbours and some compounds at random.

What follows are compounds tested against 15-hydroxyprostaglandin dehydrogenase [NAD(+)] (Homo sapiens) (UniProt P15428) (assay: qHTS Assay for Inhibitors of HPGD (15-Hydroxyprostaglandin Dehydrogenase)). Conditions: purified HPGD, NADH fluorescence kinetic, PGE2 substrate; activity change, negative = inhibition: hits give low values.
Chain of 15-hydroxyprostaglandin dehydrogenase [NAD(+)] (Homo sapiens) (P15428 whole entry, looked up): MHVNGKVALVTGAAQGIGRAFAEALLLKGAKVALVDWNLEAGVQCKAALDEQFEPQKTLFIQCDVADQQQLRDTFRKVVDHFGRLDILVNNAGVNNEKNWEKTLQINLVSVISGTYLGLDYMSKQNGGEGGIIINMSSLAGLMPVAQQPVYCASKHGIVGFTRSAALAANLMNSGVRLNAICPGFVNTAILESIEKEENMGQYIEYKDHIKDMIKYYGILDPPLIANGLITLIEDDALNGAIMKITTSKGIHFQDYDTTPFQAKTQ
Method in brief: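 20 nM HPGD preincubated 15 min at room temperature with compound in 50 mM Tris-HCl pH 8, 0.01% Tween 20. Started with 1 mM NAD+ and 30 uM prostaglandin E2; NADH fluorescence (360/450 nm) read 5 times over 30-s intervals, last minus first.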
On the % scale 0 is the no-effect control and ±100 the full control effect; potency means the concentration at half of the fitted maximal effect.

Activity change, negative = inhibition, inactive:
COc1ccc(S(=O)(=O)NC(C)C)cc1C(=O)NC1CCCCC1 -17.6%, C=CC1=C2C=C(C3CC3)N(C(CO)CO)C=C2C(=O)C(C)(OC(=O)c2ccco2)C1=O (stereo not given) -2.61%, O=C(Nc1ccc(Cl)cc1)c1ccsn1 -18.4%, COc1ccc(-c2cc(C(=O)NCc3ccco3)no2)cc1OC -10.4%, C/C(=C\C(=O)c1ccc(Br)cc1)N1CCCCC1 -21.6%, Nc1nnc(SCCN2C(=O)c3ccccc3S2(=O)=O)s1 -12.2%, CCC(C)NCCOCCOc1ccc(Br)cc1C (stereo not given) -6.54%, COc1ccc(C(=O)NC2(C(F)(F)F)NC(=O)N(CCCc3ccccc3)C2=O)c(OC)c1OC (stereo not given) -2.88%, COc1ccc(NC(=S)NCC2CCN(c3ccc(OC)cc3)C2)cc1 (stereo not given) -3.49%, COc1ccc(C(=O)CSc2nnc(NC(=O)C3CC(=O)N(c4cccc(OC)c4)C3)s2)cc1 (stereo not given) -4.45%, O=C(c1cc(-c2ccc(O)cc2)on1)N1CCCc2ccccc21 -28%, C#CCCCc1nc2ccccc2c(=O)n1N -10.2%, O=C(Cc1cc(=O)[nH][nH]1)N/N=C/c1ccccc1[N+](=O)[O-] -14.9%, CCOc1ccc(NC(=O)COc2ccc(C(=O)NC3CCCc4ccccc43)cc2OC)cc1 (stereo not given) -12.8%, O=C1CC(c2cccc(Cl)c2)CC(O)=C1C=Nc1ccccc1 (stereo not given) -9.88%, Cc1ccc(Cn2nnc3c(=O)n(CC(=O)N4CCCCC4)cnc32)cc1 -22%, Cn1nnc2cc(C(=O)NCCC3=CCCCC3)ccc21 -28.7%, O=C(CN1C(=O)c2ccccc2S1(=O)=O)N1CCc2ccccc21 -12.2%, O=C(c1ccccc1-c1ccccc1)N1CCOCC1 -1.91%, CC(C)C(=O)Nc1ccc(C(=O)NNC(=O)c2cccs2)cc1 -13.5%, COC(=O)N1C(/C=C/C=C/c2ccc(OC)cc2)=Cc2ccccc2C1CC(C)=O (stereo not given) -15%, CC(C)Nc1nnc(SCC(=O)c2c[nH]c3ccccc23)s1 -16.2%, COc1ccc(/C=N/OCC(=O)N(Cc2ccccc2)c2ccccc2C(=O)O)cc1 -8.65%, Cc1cc(C(F)(F)F)n2ncc(-c3ccccc3)c2n1 -0.556%, CN(c1ccccc1)S(=O)(=O)c1ccc(Cl)c(C(=O)NCCc2c[nH]c3ccccc23)c1 -0.557%, COc1ccc(-n2nnnc2-c2nc3ccccc3s2)cc1 -14.9%, CCC(=O)/C=C1\Sc2ccccc2N1CC -16.1%, Cc1ccc2c(CSc3nncs3)cc(=O)oc2c1 -18.3%, COc1ccc(/C=N/NC(=O)c2ccccc2)cc1OS(=O)(=O)c1ccccc1 -15.2%, Nc1nc(SCCOc2ccccc2)n[nH]1 -1.6%, Cc1ccc2[nH]cc(CCCN3C(=O)c4ccccc4C3=O)c2c1 -4.52%, COCCn1c(=NC(=O)c2ccccc2[N+](=O)[O-])sc2cc(S(C)(=O)=O)ccc21 -11.2%, C/C=C(\C)C(=O)O[C@H]1CC(C)=C2C(=O)C=C(C)C2[C@@H]2OC(=O)[C@@](C)(OC(=O)C=C(C)C)C21 (stereo not given in full) -7.62%, O=C1C2C3C=CC(C4CC34)C2C(=O)N1c1nccs1 (stereo not given) -6.02%, CNS(=O)(=O)c1ccc(N2CCCC2=O)c([N+](=O)[O-])c1 -12.5%, CN(Cc1ccccc1)C(=O)CCc1ccccc1 -14.5%, Cc1cc(C(C)(C)C)cc(C)c1N 2.4%, CCOC(=O)c1nnn(-c2nonc2-n2cccc2)c1CN1CCOCC1 -13.3%, COc1cc(NC(=O)c2cc([N+](=O)[O-])ccc2Br)ccc1NC(=O)c1ccco1 -20.2%, CC/C=C\C/C=C\C/C=C\C/C=C\C/C=C\C/C=C\CCC(=O)NC(C)C(=O)O (stereo not given) -6.96%, C/C(=N\NC(=O)CCn1nc(C)cc1C)C(C)(C)C -2.63%, O=c1nc2s/c(=C\c3ccco3)c(=O)n2nc1Cc1ccccc1 -22.5%, CCOC(=O)N1CCN(C(=O)CSc2ccc(Cl)cc2)CC1 -15.4%, O=C(CCn1c(SCC(=O)c2ccccc2)nc2ccccc2c1=O)NCc1ccc(F)cc1 -4.59%, Cc1cnc(NC(=O)CSc2nnc(-c3ccccc3)n2Cc2ccccc2)s1 -9.73%, CCC(C)(C)C1CCC(=NNC(=O)c2ccc(Br)o2)CC1 (stereo not given) -9.21%, Nc1ccc(Oc2ccc(Cl)cc2)cc1 -8.65%, Cc1cccc(NC(=O)CSc2nc3[nH]ncc3c(=O)[nH]2)c1 -11%, COc1ccc2nc(Nc3nc(-c4cc5ccccc5oc4=O)cs3)sc2c1 -10.8%, CCS(=O)(=O)n1nc(-c2ccc(OC)cc2)nc1SC -4.54%, CCCc1nc(SCC(=O)Nc2ccccc2OC)c2c(=O)n(C)c(=O)n(C)c2n1 -0.308%, COc1cccc(/C=N/Nc2ncc(C(F)(F)F)cc2Cl)c1O -13.5%, O=C(CSc1nnc2ccccn12)c1ccccc1 78.8%, CNC(=O)n1ccc(C(=O)N2CCCCC2)n1 -21.9%, CC(Cc1cccs1)NC(=O)NC1CCCCC1 (stereo not given) -17.9%, COCCNC(=S)N/N=C/c1c(C)[nH]c2ccccc12 -19.3%, Cc1sc2nc(CSCC(=O)Nc3c(Cl)cccc3Cl)[nH]c(=O)c2c1C -14%, CC(=O)Oc1ccc(C(=O)Nc2nccs2)cc1 -13.6%, OC[C@H]1O[C@@H](n2cnc3c(N[C@H]4CC5CCC4C5)ncnc32)[C@H](O)[C@@H]1O (stereo not given in full) -25%, Cc1ccc(NN=C2C(=O)OC(C)(C)OC2=O)c(C)c1 -9.59%, Cc1nn(-c2ccccc2)c2c1C(c1cccc([N+](=O)[O-])c1)N(c1ccccc1)C(=O)N2 (stereo not given) -6.84%, CCOC(=O)c1sc(NC(=O)CSc2nnc(-c3ccco3)o2)c(C(=O)OCC)c1C -18.6%, CN(CC(=O)NCCc1ccccc1)S(=O)(=O)c1cnc[nH]1 -0.3%, CCOC(=O)CSc1nnc(-c2ccncc2)o1 -12.2%, CCO/N=C(/C)c1c(O)cc(-c2ccccc2)n(-c2ccccc2)c1=O -9.45%, O=C(COC(=O)CCC(=O)c1cccs1)NCc1ccco1 -9.26%, CCc1ccccc1NC(=O)c1cccs1 -5.77%, COc1cc(NS(=O)(=O)c2ccc(N=Cc3c(C)[nH]n(-c4ccccc4)c3=O)cc2)nc(OC)n1 -14.8%, Fc1cc(F)c2nc(N3CCOCC3)sc2c1 -12.5%, COc1ccc(C2CC(=O)n3c(nc4ccccc43)S2)cc1OC (stereo not given) -12.6%, Clc1ccc(CSc2nnc(/C=C/c3ccccc3)o2)c(Cl)c1 -24.9%, COc1ccccc1NC(=O)C1=C(C)NC2=C(C(=O)CCC2)C1c1ccc(C)o1 (stereo not given) -4.54%, CC1(OC(=O)c2ccc(Cl)nc2)C(=O)Cc2cc(-c3ccsc3)ncc2C1=O (stereo not given) 2.16%, COc1ccccc1N1CCN(C(=O)C(=O)N/N=C/c2ccccc2F)CC1 -6.15%, CCOC(=O)CC(NC(=O)C1c2ccccc2Oc2ccccc21)c1ccc(C)cc1 (stereo not given) 6.16%, CCc1nnc(NC(=O)C2CC(=O)N(c3ccc4c(c3)OCCO4)C2)s1 (stereo not given) -28.3%, Cc1ccc(-n2c(SCC(=O)Nc3ncc(Cl)cc3Cl)nc3ccccc32)cc1 -16.1%

Potency, active:
S=c1[nH]nc(-c2cccnc2)n1/N=C/C(Cl)=C\c1ccccc1 1.58 µM, N#CC1=C(N)OC2=C(C(=O)CCC2)C1C1CC=CCC1 (stereo not given) 20 µM, COC(=O)c1ccc(NCC(=O)c2ccccc2)cc1 17.8 µM, Cc1ccc2c(c1)N(C(=O)CCC(=O)N1CCc3ccccc3C1)CCO2 14.1 µM, COc1ccccc1-n1cnc2cc(C(=O)NCC3CCCO3)ccc21 (stereo not given) 12.6 µM, COC(=O)c1cc(C(=O)CSc2nc(C)cc(C)n2)ccc1O 17.8 µM, CC(=O)Nc1ccc(S(=O)(=O)NC2(C(F)(F)F)C(=O)Nc3c2c(=O)[nH]c(=O)n3Cc2ccccc2)cc1 (stereo not given) 17.8 µM, Cc1noc(C)c1S(=O)(=O)N1CCCC(C(=O)Nc2nccs2)C1 (stereo not given) 35.5 µM, O=C(O)C1CCN(c2ncnc3ccc(-c4ccccc4C(F)(F)F)cc23)CC1 1.26 µM, COC(=O)c1cccc(NC(=O)CSc2nc(C)cc(=O)[nH]2)c1 20 µM, COc1ccc(C(C[N+](=O)[O-])n2nc(C)cc2C)cc1 (stereo not given) 31.6 µM, O=C(C1CCN(c2nnc(-n3cccc3)s2)CC1)N1CCc2ccccc2C1 14.1 µM, O=C(Nc1ccon1)c1sc2ccccc2c1Cl 15.8 µM, N#C/C(=C\c1ccccc1)c1n[nH]c(Cn2cncn2)n1 28.2 µM, CCOC(=O)CSc1nc2c(sc(=S)n2CCc2ccccc2)c(=O)n1Cc1ccco1 20 µM, O=C(c1cc(-c2cccc(O)c2)on1)N1CCc2ccccc2C1 25.1 µM, COc1c(C(=O)N2CCCC2)ccc2ccccc12 12.6 µM, COc1ccc(C(=O)c2c(C)oc3cc([N+](=O)[O-])c(O)c([N+](=O)[O-])c23)cc1 14.1 µM
